PubChem BioAssay (NCI)
Compounds without any hit were thinned out: in the full panel of roughly 83,000, 20% have a hit.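 Step 1: grow cells in 96-well plates. Step 2: add test compound at a single concentration. Step 3: incubate 48 h. Step 4: record percent growth.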 Values without a mark were called inactive. Calls of active or inactive are those of the source. How the source made its calls: active means growth percent below 10; inactive means the rest.

Key:
Assay in all cases: NCI-60 one-dose screen, 48 h (100 = growth as untreated, 0 = no growth, -100 = all killed)
Details in all cases: 10 µM unless noted
[1] = test system: SK-MEL-2 melanoma
[2] = test system: EKVX NSCLC
[3] = test system: SN12C renal
[4] = test system: UO-31 renal
[5] = test system: TK-10 renal
[6] = test system: ACHN renal
[7] = test system: CAKI-1 renal
[8] = test system: A498 renal
[9] = test system: CCRF-CEM leukemia
[10] = test system: MOLT-4 leukemia
[11] = test system: RPMI-8226 leukemia
[12] = test system: OVCAR-8 ovarian
[13] = test system: OVCAR-5 ovarian
[14] = test system: SK-OV-3 ovarian
[15] = test system: IGROV1 ovarian
[16] = test system: OVCAR-3 ovarian
[17] = test system: HS 578T breast
[18] = test system: NCI/ADR-RES ovarian
[19] = test system: OVCAR-4 ovarian

Oc1ccc(Cl)cc1Cc1cc(Cl)cc(Cl)c1O
growth [1]: 37.4%
growth [2]: 35.6%
growth [3]: 20.4%
growth [4]: 44.8%
growth [5]: 79.5%
growth [6]: 27.9%
growth [7]: 49.6%
growth [8]: 85.9%
growth [9]: 19.5%
growth [10]: 19.2%
growth [11]: 0.811% (active)
growth [12]: 73.4%
growth [13]: 92.3%
growth [14]: 70.8%
growth [15]: 66%
growth [16]: -8.34% (active)
growth [17]: -14.8% (active)
growth [18]: 24.6%

CC1Cc2ccccc2N1NC(=O)c1ccc(Cl)c(S(N)(=O)=O)c1 (stereo unspecified)
growth [1]: 99.4%
growth [2]: 108%
growth [3]: 96.3%
growth [4]: 83.6%
growth [5]: 101%
growth [6]: 98%
growth [7]: 94.5%
growth [8]: 114%
growth [9]: 95.9%
growth [10]: 86.5%
growth [11]: 101%
growth [12]: 104%
growth [13]: 105%
growth [19]: 98.7%
growth [14]: 98.4%
growth [15]: 98.6%
growth [16]: 119%
growth [17]: 107%
growth [18]: 101%

Cc1nc(/N=C(\N)NC(=O)Nc2ccccc2Cl)sc1C
growth [1]: 45.6%
growth [2]: 48.7%
growth [3]: 42.7%
growth [4]: 58.1%
growth [5]: 70.7%
growth [6]: 52.3%
growth [7]: 30.9%
growth [8]: -15.9% (active)
growth [9]: 16.4%
growth [10]: 43.6%
growth [11]: 8.06% (active)
growth [12]: 33.9%
growth [13]: 51.3%
growth [19]: 55.1%
growth [14]: 45.4%
growth [15]: 42.8%
growth [16]: 12.1%
growth [17]: 13.5%
growth [18]: 15.7%

COc1ccc(C(=O)/C=C/c2sc(Cl)nc2Cl)cc1
growth [1]: 39.8%
growth [2]: 65.2%
growth [3]: 18%
growth [4]: 51.9%
growth [5]: 104%
growth [6]: -44.5% (active)
growth [7]: 27.4%
growth [8]: 93.2%
growth [9]: 12.3%
growth [10]: 11.6%
growth [11]: -25.4% (active)
growth [12]: 22.9%
growth [13]: 47.1%
growth [19]: 42.2%
growth [14]: 39%
growth [15]: 11.1%
growth [16]: -3.81% (active)
growth [17]: 58.5%
growth [18]: 1.37% (active)

CC(=O)CC(c1ccccc1)c1c(C)[nH]c2ccccc12 (stereo unspecified)
growth [1]: 105%
growth [2]: 85.9%
growth [3]: 94%
growth [4]: 72.6%
growth [5]: 117%
growth [6]: 92.8%
growth [7]: 77.8%
growth [8]: 88.1%
growth [9]: 101%
growth [10]: 95%
growth [11]: 94.4%
growth [12]: 97.4%
growth [13]: 94.2%
growth [19]: 100%
growth [14]: 104%
growth [15]: 91.5%
growth [16]: 95.9%
growth [17]: 84.6%
growth [18]: 93.6%

CC(=O)c1ccc(Nc2nc(C(C)=O)c(C)s2)cc1
growth [1]: 105%
growth [2]: 93.2%
growth [3]: 103%
growth [4]: 92.1%
growth [5]: 112%
growth [6]: 100%
growth [7]: 88.2%
growth [8]: -17.9% (active)
growth [9]: 90.9%
growth [10]: 100%
growth [11]: 95.1%
growth [12]: 102%
growth [13]: 108%
growth [19]: 94.4%
growth [14]: 101%
growth [15]: 98.2%
growth [16]: 99.9%
growth [17]: 99.5%
growth [18]: 105%

COc1ccc([C@H]2c3cc(OC)c(OC)cc3C=C(C=O)C2CO)cc1OC (stereo partly specified)
growth [1]: 20.8%
growth [2]: 91.2%
growth [3]: 68%
growth [4]: 68.4%
growth [5]: 73.4%
growth [6]: 57.8%
growth [7]: 52.4%
growth [8]: 104%
growth [9]: 56.4%
growth [10]: 49.5%
growth [11]: 61.5%
growth [12]: 60.8%
growth [13]: 106%
growth [19]: 63.5%
growth [14]: 73.3%
growth [15]: 34.1%
growth [16]: -30.6% (active)
growth [17]: 14.2%
growth [18]: 70.8%

COc1cc(C(=O)c2cc(C)c3[nH]c4ccc(C)cc4c3c2C)cc(OC)c1OC
growth [1]: 60.4%
growth [2]: 44.1%
growth [3]: 22.5%
growth [4]: 24.9%
growth [5]: 87.5%
growth [6]: 26.4%
growth [7]: 24.2%
growth [8]: -8.86% (active)
growth [9]: 14.2%
growth [10]: 16.8%
growth [11]: 12.9%
growth [12]: 28.7%
growth [13]: 41.7%
growth [19]: 53%
growth [14]: 36.9%
growth [15]: 13.5%
growth [16]: -16.4% (active)
growth [17]: 43.1%
growth [18]: -2.71% (active)
